# An excerpt weighted towards active compounds, which were near 8.8% of everything screened.
# IL1B secr inh: inflammasome signaling inhibition, IL-1 beta readout; activity change, % at 57.5 µM; THP-1 LPS/ATP IL-1B secretion, AlphaLISA, 16 h; stronger effect = lower value; AID 743279; 360,000 tested, 4.7% active; in the data active = activity change below about -50%; inconclusive = mostly about -30% to -49%
#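 THP-1 cells pretreated 1 hr with compounds (up to 57.5 uM final), then stimulated with LPS (250 ng/mL final) plus ATP (1.25 mM final); secreted IL-1B measured by AlphaLISA after 16 hr, decreased signal indicating inhibition.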
# KB-3-1 cytotox: kills parental KB-3-1 adenocarcinoma cells. Potency, µM (titrated, usually from 46.1 µM), usual class: cytotoxic. KB-3-1 viability, CellTiter-Glo ATP luminescence, 72 h. 400,000 tested, 1.4% active. AID 1347075; note: potency is the fitted concentration of half-maximal effect; nearly all actives have a fitted effect of over 60% in size
#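 Luminescent ATP read-out (CellTiter-Glo) measures survival of drug-naive KB-3-1 cells after 72 h compound exposure at 37 °C. Titration series was screened from lowest to highest concentration, with DMSO vehicle plates as background controls.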
# HT1080 IDH1KD tx: toxicity to HT-1080 IDH1 knockdown cells (counter line). HT-1080 IDH1 knockdown viability, ATP luminescence, 48 h. Potency, µM (series often up to 46.1 µM), for inactives: at the top dose activity, negative = toxicity, actives largely listed as cytotoxic. 360,000 tested, 2% active. AID 686971;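 note: potency is the fitted concentration of half-maximal effect; 0% = DMSO wells and -100% = cell-free medium wells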
#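 HT-1080-IDH1KD cells (IDH1 knocked down), 750/well in RPMI with 5% FBS, treated with compound 48 h at 37 degrees C. Viability by CellTiter-Glo luminescence, normalised to DMSO and no-cell wells; concentration-response curves classed.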
# HT1080NT lethal: kills 2HG-producing HT-1080-NT fibrosarcoma cells | Potency, µM (top dose mostly 46.1 µM), inactives show top-dose activity, negative = less viability, hits mostly cytotoxic | 360,000 tested, 1.6% active | HT-1080-NT fibrosarcoma viability, CellTiter-Glo ATP luminescence, 48 h;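 note: NT is the 2HG producing partner of a matched IDH1 knockdown line; potency is the fitted concentration of half-maximal effect; 0% = DMSO-treated cells and -100% = media-only wells without cells; nearly all actives have a fitted effect of over 55% in size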
#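 Toxicity toward the 2HG-producing NT line was scored as %Activity, normalised to DMSO and no-cell wells, from CellTiter-Glo luminescence after 48 hours' treatment.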
# KB-V1 MDR tox: kills drug-selected multidrug resistant KB-V1 cells | Potency, µM (highest dose often 46.1 µM), hits mostly cytotoxic | 400,000 tested, 3.4% active | KB-V1 MDR cells viability, CellTiter-Glo, 72 h; note: potency is the fitted concentration of half-maximal effect; nearly all actives have a fitted effect of over 60% in size
#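 Readout: CellTiter-Glo luminescence, 10 min after addition. Cells: KB-V1 MDR subline, 72 h at 37 degrees C with compound. Analysis: corrected, normalized data fitted to concentration-effect curves.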
# Numbers without * were called inactive; i = inactive; ? = inconclusive; . = no result shown; ! = a repeat was not active. Unless noted, calls come from the whole dose curve; as a rule, active = well fitted curve in the direction sought with a large enough effect; inconclusive = small, poorly fitted or top-dose-only effect, or another doubt; inactive = no such curve, though single readings can be large; an effect the other way counts as inactive or inconclusive. Unless noted, % is set by controls: 0 for no effect and ±100 for the full control effect.
SMILES,IL1B secr inh,KB-3-1 cytotox,HT1080 IDH1KD tx,HT1080NT lethal,KB-V1 MDR tox
O=C1c2ccccc2S(=O)(=O)N1CCS(=O)(=O)c1ccc(F)cc1,-76*,i,-9%,-2%,i
CC(=O)c1c(C)n(CC(=O)NCc2ccc3c(c2)OCO3)c2ccccc12,-5,16µM*,-24%,?,2.9µM*
COc1ccc(CN(C(=O)/C=C/C(=O)c2ccc(OC)cc2O)C(C(=O)NC2CCCCC2)c2ccncc2)cc1 (stereo not drawn),?,i,-4%,0%,2.6µM*
Cc1ccc(C(=O)Nc2ccncc2)cc1[N+](=O)[O-],-55*,i,-2%,-5%,i
CCOC(=O)C1CCC(CN(Cc2ccc(OC)cc2)S(=O)(=O)c2ccc(F)c(C(=O)Nc3cc(Cl)ccc3OC)c2)CC1 (stereo not drawn),.,?,.,.,i
Cc1cccc(C)c1-n1nnnc1C(c1ccnc2ccccc12)N1CCCN(C(=O)OC(C)(C)C)CC1 (stereo not drawn),37,?,?,16%,i
CCCN1C(=O)C(=O)N(CC(=O)c2cc(C)n(C3CC3)c2C)C1=O,-5,?,1%,-1%,21µM*
Cc1ccc(CNC(=O)CNS(=O)(=O)c2ccc3nc(C)sc3c2)cc1,18,i,10%,3%,i
CCCCNC(=O)c1sc2nc(C)cc(COC)c2c1-n1cccc1,0,i,-5%,11%,5.2µM*
COc1ccc(C[C@H]2CN3C(=NC[C@@H]3Cc3ccc(O)cc3)N2CCNC(=O)c2ccc(C)c(Br)c2)cc1,-20,16µM*,?,?,i
O=[N+]([O-])c1ccc(Sc2ncccn2)c([N+](=O)[O-])c1,.,i,13µM*,29µM*,i
O=C(Cc1ccccc1)Nc1nnc(-c2ccncc2)s1,.,i,.,.,i
O=[N+]([O-])c1cc2cccnc2c2ncccc12,90,0.12µM*,?,?,i
CCc1nc2ccc(C(=O)NCc3ccc(OC)cc3)cn2c1N(CC)CCOC,-2,i,-7%,4%,?
CC1=CC(C)(C)Nc2ccc(OC(=O)C(Cc3ccccc3)N3C(=O)c4ccccc4C3=O)cc21 (stereo not drawn),?,i,-2%,-2%,i
CCn1c(SCC(=O)Nc2cc(C)on2)nc2c1c(=O)n(C)c(=O)n2C,9,i,6%,1%,i
CCCCN(C(=O)c1c(CC)noc1C)c1c(N)n(CCC)c(=O)[nH]c1=O,-2,i,3%,1%,i
COc1cc(NC(=O)c2cccc(COCC(F)(F)C(F)F)c2)cc(OC)c1OC,31,?,-6%,2%,?
CC(=NNC(N)=S)c1ccc2cc3c(cc2c1)OCO3,?,?,-24%,-10%,0.58µM*
Cc1ccc(NC(=O)CCSc2nnc(Cc3ccccc3)o2)cc1,9,i,1%,-1%,?
Oc1ccc(-c2nccs2)cc1,0,i,-1%,11%,i
c1ccc(-c2csc3ncnc(NCC4COc5ccccc5O4)c23)cc1 (stereo not drawn),-4,1.6µM*,-24%,-18%,23µM*
COc1ccc(/C=C(\NC(=O)c2ccc(OC)cc2)C(=O)Nc2ccccc2C(=O)O)cc1,0,i,7%,3%,i
CCN(CC)CCn1c(=N)n(CC(=O)c2ccc(C)cc2)c2ccccc21,-59*,?,?,-25%,i
C=CCNc1oc(-c2cccs2)nc1S(=O)(=O)c1ccccc1,-19,i,-9%,-9%,?
Cc1ccc(CCNC(=O)C2CCN(S(=O)(=O)c3ccc4c(c3)NC(=O)C(C)S4)CC2)cc1 (stereo not drawn),-68*,?,?,0%,i
Cc1ccccc1Cn1cccc1/C=C1/C(=N)N2C=CSC2=NC1=O,13,i,?,?,i
Cc1ccc(C(C)C)c(OCCNCCc2ccccc2)c1,-91*,i,-5%,0%,i

# Bioassay records as filed in PubChem BioAssay.
